The source of these data is PubChem BioAssay AID463173 (ICCB-Longwood Screening Facility, Harvard Medical School, 2010).

The structures appear in SMILES notation. In all, about 52,000 compounds went through this assay and about 4,300 (8.3%) were called active. The sample holds actives, similar compounds and a random draw of the others, so the mix is not that of the screen. Rule as the data show it: active = survival mostly below about 52% (no sharp cut-off); inactive = mostly above about 56%.

This assay has as its system DeltatarO mutant. Briefly: growth inhibition of S. aureus wild type versus tarO mutant, primary screen, teichoic acid synthesis inhibitors, RN4220, OD600 (AID 463173). The following applies: OD600, 18 h, stronger effect = lower value, screened at 18.75 µg/mL (by protocol).
With `CCN(CC)c1ccc(NC(=O)CN2C(=O)c3cccnc3Oc3ccccc32)c(C)c1`, the survival was 116% (inactive).

In the case of `COc1ccc(NC(=O)c2c(C)oc3ccc(O)c(CN4CCCCCC4)c23)cc1Cl`, the survival is 94% (inactive).

Regarding `O=C(Cn1cc(C(=O)c2ccco2)c2ccccc21)Nc1ccccc1C(F)(F)F`, the survival is 74% (inactive).

As to `CCOC(=O)c1c(NC(=O)c2cc(C(C)C)on2)sc(C(C)=O)c1C`, the survival was 123% (inactive).

On to `COc1ccccc1N1CCN(C(CNC(=O)C(=O)NCCN(C)C)c2cccnc2)CC1` (stereo not drawn), for which the survival is 69% (inactive).

`CCCC(c1nnnn1CC1CCCO1)N(Cc1cccs1)Cc1cc2ccc(C)c(C)c2[nH]c1=O` (stereo not drawn): the survival is 71% (inactive).

Consider `COc1ccc(CC(=O)N2CC(=O)Nc3ccc(Br)cc3C2c2ccc(F)cc2)cc1` (stereo not drawn), for which the survival was 30% (active).

Regarding `CC(C)c1cc(-c2nc(-c3ccc(Br)cc3)no2)n[nH]1`, the survival was 95% (inactive).

For `CC(=O)c1ccc(NS(=O)(=O)c2ccc3[nH]c4c(c3c2)CCCC4)cc1`, the survival was 83% (inactive).

Turning to `O=C(NCCc1ccc(Cl)cc1)C(=O)NCC(c1ccco1)S(=O)(=O)c1cccs1` (stereo not drawn), the survival is 20% (active).

Regarding `Oc1ccccc1-c1nc(/C=C/c2ccc(F)cc2)nn1-c1ccccc1`, the survival was 26% (active).

Consider `CC(C)c1ccc(CN(Cc2ccco2)c2cnc(S(C)(=O)=O)nc2C(=O)Nc2ccc(F)cc2)cc1`, for which the survival is 49% (inactive).

For the compound `Oc1ccc2ccccc2c1/C=N/c1nccs1`, the survival was 81% (inactive).

As for `Cc1ccc(C)c(N2CCN(C(=O)c3ccc(NC(=O)c4nsc5ccccc45)cc3)CC2)c1`, the survival was 67% (inactive).

With `O=C(NCCSCc1ccccc1)C1CCN(S(=O)(=O)Cc2ccccc2)CC1`, the survival was 66% (inactive).

For `CCOC(=O)c1c(-c2ccc(C)cc2)csc1NC(=O)c1cc(=O)c2cc(C)ccc2o1`, the survival was 42% (active).

`CC(C)(C)C(=O)Nc1ccc(-c2nc3ccc(NC(=O)C(C)(C)C)cc3[nH]2)cc1`: the survival was 105% (inactive).

As for `CCCCc1nn2c(=O)cc(COC(=O)c3ccc(NC(=O)C4CCCCC4)cc3)nc2s1`, the survival is 91% (inactive).

Regarding `Cc1cccc(NS(=O)(=O)c2c(C)nc3sccn3c2=O)c1C`, the survival is 108% (inactive).

As to `CCOc1ccccc1CNC(=O)C1CCN(c2nc3ccccc3nc2C(F)(F)F)CC1`, the survival was 69% (inactive).

For the compound `O=C(Nc1ccccc1)c1cc2c(-c3ccccc3)nn(-c3ccccc3)c2s1`, the survival is 44% (active).

With `COc1ccccc1CCNC(=O)C(=O)NCC(c1ccco1)S(=O)(=O)c1ccccc1` (stereo not drawn), the survival was 77% (inactive).

In the case of `CCOC(=O)c1c(NC(=O)c2cc(-c3cccc(Cl)c3)on2)sc(C(C)=O)c1C`, the survival was 56% (inactive).

Regarding `O=C(CCCn1c(=O)[nH]c2ccc(Br)cc2c1=O)N1CCN(c2cccc(Cl)c2)CC1`, the survival is 48% (active).

Take `O=C(Nc1cccc2cccnc12)c1ccccc1[N+](=O)[O-]`: the survival is 68% (inactive).

Consider `COc1ccc(-n2ncc(C(=O)NCCCN3CCCCC3)c2C2CCN(C(=O)OC(C)(C)C)CC2)cc1`, for which the survival was 73% (inactive).

On to `Cc1ccccc1NS(=O)(=O)c1nnc(NC(=O)c2ccco2)s1`, for which the survival was 88% (inactive).

Take `COc1cccc(CNC(=O)C2CCN(c3nc4ccc(Cl)cc4[nH]3)CC2)c1`: the survival was 101% (inactive).
